According to PubChem BioAssay (EPA / NIEHS):
Results filed as inconclusive are left out. Calls of active or inactive are those of the source. The calls were made as follows: active = hit-call score of the fitted dose curve at least 0.9, where 1 is the maximum; inconclusive = response in the unintended direction; inactive = score below 0.9.

Assays:
[1] = TOX21_p53_BLA_p2_viability: Viability Assessment in the Tox21 HCT-116 p53 Agonism Beta-lactamase Assay, Phase 2 (AID 2283591);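 also: compound exposure lasted 16 h at 37 °C; actives lower the ATP signal meaning cytotoxicity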
How it was run: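 HCT-116 p53-bla cells (4000/well) rested 5 h at 37C, then received compounds in DMSO (217-fold dilution) for 16 h at 37C, 5% CO2. After the CCF4 read, CellTiter-Glo was added; ATP luminescence was read after 30 min at room temperature.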

[2] = target: Cellular tumor antigen p53 (Homo sapiens) (UniProt P04637); assay: TOX21_p53_BLA_p2_ratio: Tox21 HCT-116 p53 Agonism Beta-lactamase Assay, Ratio, Phase 2 (AID 2283592)
Chain of Cellular tumor antigen p53 (Homo sapiens) (P04637 whole entry, looked up): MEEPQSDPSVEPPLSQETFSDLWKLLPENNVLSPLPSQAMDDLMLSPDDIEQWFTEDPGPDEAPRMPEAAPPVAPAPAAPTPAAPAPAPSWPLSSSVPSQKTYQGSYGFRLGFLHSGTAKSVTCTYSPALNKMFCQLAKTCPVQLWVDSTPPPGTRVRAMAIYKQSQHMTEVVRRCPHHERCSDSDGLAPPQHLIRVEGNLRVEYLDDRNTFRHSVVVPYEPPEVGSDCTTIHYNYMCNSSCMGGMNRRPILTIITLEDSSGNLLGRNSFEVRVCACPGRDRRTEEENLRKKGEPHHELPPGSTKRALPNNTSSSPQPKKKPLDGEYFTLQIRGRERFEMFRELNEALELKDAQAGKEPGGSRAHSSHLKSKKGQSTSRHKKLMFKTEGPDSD
How it was run: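 Plated HCT116 p53-bla cells (4000/well) received compound after 5 h, then 16 h at 37C/5% CO2. CCF4-AM added, 2 h RT. Ratio of 460 to 530 nm emission taken as the p53 reporter signal.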

[3] = TOX21_p53_BLA_p3_viability: Viability Assessment in the Tox21 HCT-116 p53 Agonism Beta-lactamase Assay, Phase 3 (AID 2283593);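 also: cells exposed to compound for 16 h before reading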
How it was run: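 HCT-116 cells (4000/well) rested 5 h at 37C, then got DMSO compounds by pin tool (217-fold dilution) for 16 h at 37C, 5% CO2. After the bla read, CellTiter-Glo was added and luminescence read at 30 min, room temperature.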

[4] = target: Cellular tumor antigen p53 (Homo sapiens) (UniProt P04637); assay: TOX21_p53_BLA_p3_ratio: Tox21 HCT-116 p53 Agonism Beta-lactamase Assay, Ratio, Phase 3 (AID 2283596)
How it was run: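 Cells were seeded at 4000/well, rested 5 h at 37C, then dosed with DMSO compound solutions (217-fold dilution) for 16 h. CCF4-AM substrate was loaded for 2 h at room temperature, and the 460/530 nm emission ratio was fitted for gain of signal versus DMSO.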

[5] = TOX21_p53_BLA_p4_viability: Viability Assessment in the Tox21 HCT-116 p53 Agonism Beta-lactamase Assay, Phase 4 (AID 2283597);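 also: hits lower the luminescence signal meaning cytotoxicity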
How it was run: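 Readout: ATP luminescence (CellTiter-Glo), measured 30 min after reagent addition at RT. The reagent followed a 2 h CCF4-AM incubation, and the cells had been exposed to compound for 16 h at 37C.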

[6] = target: Cellular tumor antigen p53 (Homo sapiens) (UniProt P04637); assay: TOX21_p53_BLA_p5_ratio: Tox21 HCT-116 p53 Agonism Beta-lactamase Assay, Ratio, Phase 5 (AID 2283599)
How it was run: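 HCT-116 cells carrying a p53-inducible beta-lactamase reporter were seeded at 4000 cells/well and dosed after 5 h with compound in DMSO (217-fold dilution). After 16 h at 37C, CCF4-AM substrate was added for 2 h, and the 460/530 nm emission ratio was scored as gain-of-signal versus DMSO.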

[7] = TOX21_p53_BLA_p5_viability: Viability Assessment in the Tox21 HCT-116 p53 Agonism Beta-lactamase Assay, Phase 5 (AID 2283600)
How it was run: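 Workflow: seed 4000 cells per well, wait 5 h, add compounds (DMSO, 217-fold dilution), incubate 16 h, load CCF4-AM 2 h, add CellTiter-Glo, read luminescence after 30 min.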

[8] = target: Cellular tumor antigen p53 (Homo sapiens) (UniProt P04637); assay: TOX21_p53_BLA_p4_ratio: Tox21 HCT-116 p53 Agonism Beta-lactamase Assay, Ratio, Phase 4 (AID 2283601)
How it was run: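 HCT116 cells carrying an inducible beta-lactamase reporter were plated at 4000 cells/well, rested 5 h, then exposed to compounds in DMSO (217-fold dilution) for 16 h at 37C. CCF4-AM substrate was loaded 2 h at room temperature; 460/530 nm emission ratio scored gain-of-signal versus DMSO.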

| SMILES | outcome [1] | AC50 [2] | AC50 [3] | AC50 [4] | outcome [5] | outcome [6] | outcome [7] | outcome [8] | outcome [2] | outcome [3] | outcome [4] | AC50 [1] | AC50 [5] | AC50 [6] | AC50 [8] | AC50 [7] |
| --- | --- | --- | --- | --- | --- | --- | --- | --- | --- | --- | --- | --- | --- | --- | --- | --- |
| C=C1/C(=C\C=C2/CCC[C@]3(C)[C@@H]([C@H](C)CCCC(C)C)CC[C@@H]23)C[C@@H](O)C[C@@H]1O | inactive | 20.7 µM (active) | 37.1 µM (active) | 40 µM (active) | inactive | inactive | inactive | inactive | – | – | – | – | – | – | – | – |
| N[C@@H](COP(=O)(O)O)C(=O)O | inactive | – | – | – | inactive | inactive | inactive | inactive | inactive | inactive | inactive | – | – | – | – | – |
| O=C(Nc1ccc(Oc2ccc(Cl)cc2)c(Cl)c1)c1cc(I)cc(I)c1O | – | 4.05 µM (active) | 2.64 µM (active) | 3.93 µM (active) | – | – | inactive | – | – | – | – | 4.23 µM (active) | 2.3 µM (active) | 10.2 µM (active) | 8.12 µM (active) | – |
| Cc1ccc(O)c(O)c1 | – | – | 41.5 µM (active) | – | – | – | – | inactive | inactive | – | inactive | 40.8 µM (active) | 41 µM (active) | 66 µM (active) | – | 42 µM (active) |
| CCC(C)Nc1ccc(NC(C)CC)cc1 (stereo unspecified) | – | – | 22.4 µM (active) | 46.8 µM (active) | – | inactive | – | inactive | inactive | – | – | 15.1 µM (active) | 19.2 µM (active) | – | – | 30.1 µM (active) |
| c1ccc2c(CC3=NCCN3)cccc2c1 | inactive | – | – | – | inactive | inactive | inactive | inactive | inactive | inactive | inactive | – | – | – | – | – |
| CC(C)(C)C(=O)C(Oc1ccc(Cl)cc1)n1ccnc1 (stereo unspecified) | inactive | – | – | – | inactive | inactive | inactive | inactive | inactive | inactive | inactive | – | – | – | – | – |
| O=C(O)C[C@H](NC(=O)OCc1ccccc1)C(=O)O | inactive | – | – | – | inactive | inactive | inactive | inactive | inactive | inactive | inactive | – | – | – | – | – |
| CN(C)CCCN1c2ccccc2Sc2ccc(C(F)(F)F)cc21 | inactive | – | – | 11.1 µM (active) | – | inactive | inactive | – | inactive | inactive | – | – | 36.2 µM (active) | – | 10.1 µM (active) | – |
| C#C[C@]1(O)CC[C@H]2[C@@H]3[C@H](C)CC4=C(CCC(=O)C4)[C@H]3CC[C@@]21C | inactive | – | – | – | inactive | inactive | inactive | inactive | inactive | inactive | inactive | – | – | – | – | – |
| CCCCCCCCCCCCCCC(=O)O | inactive | – | – | – | inactive | inactive | inactive | inactive | inactive | inactive | inactive | – | – | – | – | – |
| O=C(O)c1cc(N=Nc2ccc([N+](=O)[O-])cc2)ccc1O | – | – | 45.4 µM (active) | – | – | inactive | inactive | inactive | inactive | – | inactive | 84.1 µM (active) | 29.6 µM (active) | – | – | – |
| CSc1nc2cc(Oc3cccc(Cl)c3Cl)c(Cl)cc2[nH]1 | – | 33.3 µM (active) | 22.6 µM (active) | 33.9 µM (active) | – | inactive | inactive | – | – | – | – | 14.5 µM (active) | 33.2 µM (active) | – | 20.5 µM (active) | – |
| Cc1cccc(N(C)C(=S)Oc2ccc3c(c2)CCC3)c1 | inactive | – | – | – | inactive | inactive | inactive | inactive | inactive | inactive | inactive | – | – | – | – | – |
| CC(C)(O)c1ccccc1CC[C@@H](SCC1(CC(=O)O)CC1)c1cccc(/C=C/c2ccc3ccc(Cl)cc3n2)c1 | – | – | 19.4 µM (active) | 33.8 µM (active) | – | – | – | – | inactive | – | – | 18.2 µM (active) | 15.1 µM (active) | 17.6 µM (active) | 18.8 µM (active) | 14.5 µM (active) |
| O=C1C(c2[nH]c3ccccc3c2O)=Nc2ccccc21 | inactive | – | – | – | inactive | inactive | inactive | inactive | inactive | inactive | inactive | – | – | – | – | – |
| CC(C)c1ccc2sc3ccccc3c(=O)c2c1 | inactive | – | – | – | – | inactive | inactive | inactive | inactive | inactive | inactive | – | 72.8 µM (active) | – | – | – |
| COc1cc(O)cc(O)c1 | inactive | – | – | – | inactive | inactive | inactive | inactive | inactive | inactive | inactive | – | – | – | – | – |
| CCCCCCCC/C=C\CCCCCCCC(=O)NCc1ccc(O)c(OC)c1 | inactive | – | 41.5 µM (active) | – | inactive | inactive | inactive | inactive | inactive | – | inactive | – | – | – | – | – |
| OC1(c2ccc(Cl)c(C(F)(F)F)c2)CCN(CCCC(c2ccc(F)cc2)c2ccc(F)cc2)CC1 | – | 19.6 µM (active) | 30.7 µM (active) | 40.1 µM (active) | – | – | – | – | – | – | – | 12.8 µM (active) | 20 µM (active) | 43.2 µM (active) | 34.1 µM (active) | 37.6 µM (active) |
| CCCCN(CCCC)c1ccc(C(=O)c2ccccc2C(=O)O)c(O)c1 | – | – | 23.1 µM (active) | 39.8 µM (active) | – | – | – | – | inactive | – | – | 17.2 µM (active) | 21.2 µM (active) | 52.2 µM (active) | 45.5 µM (active) | 20.3 µM (active) |
| C[C@@H]1CN(CCCn2c3ccccc3c3ccccc32)C[C@H](C)N1 | inactive | – | – | – | – | inactive | inactive | inactive | inactive | inactive | inactive | – | 28.9 µM (active) | – | – | – |
